# Measured values: the supplement of paper PMC3334620
# The full ranking holds about 33,000 sequences; the median of “E-score (-0.5 to 0.5)” is about -0.016, and the highest 2% start at about 0.31. Only a selection was taken, and the highest values are over-represented in it overall.
# Target: Cst6 (UniProt P40535)
# Test: PBM E-score (8-mer binding enrichment) (E-score (-0.5 to 0.5)); higher = stronger / more preferred TF binding
# Conditions: protein concentration: 200 nM; construct: GST-DNA-binding domain
# Description: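 Universal 'all 10-mer' protein binding microarrays (Agilent AMADID 015681) probed with GST-tagged S. cerevisiae TFs (full-length or DBD) made by in vitro transcription/translation (PURExpress), about 100-200 nM. Bound TF was detected with fluorescent anti-GST. Each ungapped 8-mer (which stands for itself and its reverse complement) is scored by the PBM enrichment score (E-score), a modified Wilcoxon-Mann-Whitney statistic from -0.5 to +0.5, computed with the Universal PBM Analysis Suite. Scale: above 0.35 generally sequence-specific binding.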
# UniProt P40535, sequence (P40535 whole entry): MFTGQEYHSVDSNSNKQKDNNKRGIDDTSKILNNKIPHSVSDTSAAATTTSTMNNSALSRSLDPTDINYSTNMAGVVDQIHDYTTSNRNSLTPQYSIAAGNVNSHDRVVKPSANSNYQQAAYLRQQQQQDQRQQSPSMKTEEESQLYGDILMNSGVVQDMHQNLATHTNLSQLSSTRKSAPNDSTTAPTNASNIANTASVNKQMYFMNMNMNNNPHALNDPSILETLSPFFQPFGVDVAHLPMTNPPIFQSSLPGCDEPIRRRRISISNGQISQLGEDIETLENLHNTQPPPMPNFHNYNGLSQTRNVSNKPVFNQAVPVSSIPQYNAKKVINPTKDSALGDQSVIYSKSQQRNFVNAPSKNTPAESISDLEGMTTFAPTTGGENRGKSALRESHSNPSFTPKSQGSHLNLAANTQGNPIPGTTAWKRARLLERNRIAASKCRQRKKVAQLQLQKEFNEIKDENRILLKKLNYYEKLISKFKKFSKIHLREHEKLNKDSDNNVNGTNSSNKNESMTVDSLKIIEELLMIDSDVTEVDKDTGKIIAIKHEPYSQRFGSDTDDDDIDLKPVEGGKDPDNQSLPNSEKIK
row,Sequence,PBM E-score
1,AATTATTG,0.252
2,TCAAGCGA,-0.00748
3,ACGCCGCC,0.124
4,GCTGTCAC,0.0464
5,GGATGTCA,0.277
6,ATCCATTG,0.0328
7,ACACGGCA,0.282
8,GCGGCACC,0.311
9,TGACGGAA,0.432
10,GATGACAC,0.286
11,CAGACTTA,-0.094
12,GTTTATTA,0.164
13,CCACCCGA,-0.0893
14,TTCACCAA,0.124
15,ACAATTAT,0.289
16,ATACATAC,0.0814
17,ATATTACA,0.248
18,GATGATAA,0.257
19,ACTTGCTC,-0.198
20,AGTGGCGC,0.00481
21,TAACCAGA,-0.0457
22,GCGCGTAA,0.224
23,TGACGCAA,0.489
24,AATTTACG,0.296
25,CATCTATA,0.162

row,Sequence,PBM E-score
1,AAACGCCA,0.18
2,TCCTAGCA,-0.162
3,CCAGAAGG,-0.0896
4,AAGGTTGG,0.0155
5,GCGTCAAC,0.335
6,ATTTAAAA,0.258
7,CTACGCAA,0.119
8,GCGTCACA,0.417
9,CTGACGCA,0.332
10,AATAAGAG,0.055
11,GTGCGTAA,0.192
12,AATTATGA,0.359
13,CATCATGC,0.362
14,AGAACGTC,0.142
15,ATATTTTA,0.233
16,CCTCCCTC,-0.162
17,AATATGAG,0.132
18,GAGCAAAA,0.0129
19,ATTTTTAA,0.293
20,GACCAAAC,0.0333
21,GGTGTCTA,0.0529
22,ATGTCATC,0.432
23,AGTTGACG,0.324
24,TAAGAACA,0.312
25,CATCACTA,0.353

row,Sequence,PBM E-score
1,GTTGCCCA,-0.135
2,ATCCGTGA,-0.0022
3,CTTACATC,0.365
4,GGAGATTA,0.13
5,TCGGCACA,-0.0165
6,CATTTCAA,0.222
7,ACGAGTTA,0.0712
8,AAGCGTGA,0.141
9,GTCATACA,0.317
10,ATGAGGTG,0.174
11,ATGTAATC,0.299
12,AACGTACC,-0.185
13,ATCGTCAA,0.223
14,GATACGGC,0.139
15,ATCGTCAG,0.131
16,GAGTCCGA,-0.0585
17,CTATATAA,0.147
18,ACGCCGGG,-0.254
19,CTGTCACA,0.0581
20,ACGGGCAC,-0.105
21,AAATGATC,0.0366
22,ATAGCGGA,-0.107
23,ACTTAACT,0.0697
24,GGGACATA,-0.0929
25,ATATTTAA,0.355

row,Sequence,PBM E-score
1,AGACGTAG,-0.133
2,CCGGATCG,-0.134
3,TGACGTAA,0.499
4,CGTACGTC,0.31
5,ATCAAACA,0.107
6,AATTACAG,0.15
7,GGCATCAA,0.0768
8,GCTCCGCC,-0.185
9,ATTCTTAG,0.0174
10,ACAAAAGT,0.164
11,AACGTATA,0.215
12,GAGCCTCC,-0.278
13,ACATGACG,0.435
14,CCGTTGCG,0.0674
15,CAAAAAAA,0.32
16,GTACGGCA,0.249
17,GCCGGCAA,-0.108
18,GGAGGCCA,-0.314
19,TGTAATAA,0.329
20,CCCGTTCC,-0.132
21,AGATCACT,0.181
22,ACCGTCAT,0.418
23,CGGCGCCA,0.161
24,GGGAGTCA,-0.153
25,AACCTTCG,0.0222

row,Sequence,PBM E-score
1,GCGTAATA,0.296
2,CCTTCCGA,-0.149
3,GGAAAAGA,0.0532
4,CTGAGGTA,0.0121
5,GCGCCGCC,0.25
6,ATAATCAA,0.16
7,TCGTCAGA,0.124
8,GATTGCGC,0.0307
9,CATAATTC,0.203
10,AGTCCTTA,-0.0772
11,AACCATCC,-0.0939
12,TGACCTAA,0.362
13,GGGACTCA,-0.353
14,GCCATCAC,0.0711
15,CACCGTCC,-0.173
16,AGGACGTA,-0.126
17,CTTTGGGC,-0.163
18,GTCATGAA,0.268
19,TTATATAA,0.24
20,CCACTTCA,-0.197
21,CAAGTGCC,0.0401
22,CAGGGAAG,-0.244
23,GCTCGGCA,-0.0691
24,CCGATGAA,0.0447
25,AGGCGCGA,0.205

row,Sequence,PBM E-score
1,CACGGCAA,0.302
2,ATCCCGAA,0.00888
3,AAAGATAA,0.308
4,CGGCCGCC,-0.0119
5,ACAGGAAG,-0.0175
6,ACAACCAG,0.0122
7,GGCAGGCA,-0.193
8,AACGGCAG,0.134
9,AAAAGTGG,0.112
10,ATAAATAG,0.135
11,ATAGATGG,-0.129
12,ACGACACG,0.0167
13,CCTCACCC,0.0853
14,GCACACTA,-0.138
15,GTTATGTA,0.165
16,AGCCGCAC,0.188
17,CTTAATGC,0.142
18,ATGCCGTA,0.372
19,AGGCGTCA,0.256
20,GACTCGCC,-0.223
21,CGTTATGA,0.0852
22,GAGACCCC,-0.279
23,ATGGAGCA,0.0798
24,CCCGGTGC,-0.264
25,AGGAACTC,-0.0807

row,Sequence,PBM E-score
1,GGACGTCC,-0.128
2,GCGAAAAA,0.197
3,CTTAATAA,0.155
4,AGGGTAGC,-0.17
5,ATGCAAAA,0.22
6,TCTGGCCA,-0.0762
7,AGCCTCGC,-0.0857
8,CCAAACCC,-0.126
9,AGACGTCG,-0.103
10,TCTGTCAA,0.111
11,ATTGGCCC,-0.36
12,ACGGCGCG,0.381
13,CTATATAC,0.338
14,CTAATGAC,0.252
15,AGTCAATA,0.0835
16,CTGATATA,0.179
17,AATTCGTA,0.252
18,CTCCTAGA,-0.09
19,AATAATTG,0.121
20,CGGACGTC,0.252
21,ACTGTGGG,-0.0161
22,TAATGAGA,0.0949
23,TGTCATAA,0.323
24,CCTAAGCA,-0.0807
25,GGTCAACA,-0.0567

row,Sequence,PBM E-score
1,ACGAGTAA,0.141
2,TCATGACA,0.392
3,CCGCGTCA,0.34
4,AATAATAA,0.313
5,CTCTACGC,-0.109
6,CAACACTG,0.0167
7,GTCAATGA,0.235
8,AAAGGCCA,-0.109
9,CTAGTTCC,0.0382
10,GTGTCAAC,0.0573
11,ACGTCATC,0.497
12,ACTGACGC,0.243
13,AGTAATTC,0.189
14,CAATATTC,-0.0581
15,TGCATCAA,0.154
16,ATCTGGGA,-0.197
17,CTCAGTAC,-0.0935
18,CGATTGAG,-0.0697
19,CTCACCAC,-0.0767
20,AAGAAAGT,0.153
21,AATTTTAC,0.326
22,ACACACCT,0.0393
23,AGCTGACC,-0.126
24,AGCTGACT,-0.0426
25,AAAATAAT,0.302

row,Sequence,PBM E-score
1,CAGACAGC,-0.185
2,ATAAGCTC,-0.0286
3,CCCCTTAA,-0.212
4,ATCGCGTG,0.0786
5,AGTCACAC,0.00702
6,ACGATGAA,0.154
7,GGCGGGCA,-0.0394
8,CGAGGCGC,0.188
9,ATGAGACG,-0.0685
10,CGGAAATA,0.155
11,TGATGTAA,0.488
12,CCATCAAG,-0.165
13,ACGTCGAT,0.316
14,TAATAAAA,0.316
15,AGCCGTGC,0.24
16,AATGATGA,0.334
17,GAAATCCC,-0.101
18,ATTTGACA,0.173
19,AAGGGAAT,0.112
20,TCTCGTAA,0.305
21,AATACGTA,0.344
22,CGTCATCA,0.487
23,AGTATGGG,-0.162
24,ATTGCGTA,0.415
25,ACGTGACG,0.451

row,Sequence,PBM E-score
1,AAAATTAC,0.257
2,TCCTTGAA,-0.0366
3,ATAAAAAG,0.307
4,ACATGACT,-0.0377
5,GAACGTCC,0.0008
6,ACCGAGGG,-0.446
7,AAGGTGAC,0.243
8,ATGAAATC,0.314
9,ATCATACA,0.268
10,CCACCTCA,-0.114
11,TCGTAAGA,0.00239
12,GAGGGCTA,-0.27
13,AATCCAAT,0.139
14,ACTAAGAG,-0.0881
15,ATTTTACG,0.316
16,AGGTCATA,0.168
17,AATCCATA,0.0862
18,ATTATAAT,0.259
19,AATAATAC,0.197
20,ACGTCACG,0.49
21,ATGATTAG,0.158
22,ACCCTTCG,-0.0964
23,AACGAAAT,0.156
24,GCATGTCA,0.287
25,CTACGTCA,0.493

row,Sequence,PBM E-score
1,AACTAATA,0.336
2,ACGCCGTA,0.349
3,GTAATTTA,0.333
4,AAATGATA,0.304
5,ACATAATC,0.267
6,AACCGTCA,0.174
7,CGTCAATC,0.337
8,GCAATGAC,0.3
9,CATACTCC,0.0426
10,AGAGATCA,-0.0737
11,ATGACAGG,0.0675
12,ACGCGCGC,0.175
13,GGGGAGAA,-0.161
14,ACAAAAAA,0.311
15,AGACGTAA,0.371
16,GCCGTCAC,0.334
17,ACTTTGAA,0.0348
18,CCTCACAG,-0.0712
19,AATTGTTG,0.0795
20,ATGACGTA,0.498
21,ATTAAGAC,-0.0411
22,ATAACGTG,0.213
23,CAGTCATC,-0.0341
24,AACGTCGT,0.0196
25,AAGTAAAT,0.214

row,Sequence,PBM E-score
1,AATGATGT,0.41
2,ATGTAAAT,0.309
3,AAGTTCAC,-0.0134
4,GCACGTCC,-0.0855
5,AATGCCGG,-0.0561
6,ACGTCACT,0.495
7,CTGATGGA,-0.0729
8,GGCACCAC,-0.1
9,AAAAAAAA,0.317
10,AGGGCGTG,-0.115
11,TGACGCCA,0.466
12,TATTAATA,0.0736
13,CATGCGGC,0.33
14,CGCTGCAC,-0.0108
15,ACGTGACA,0.248
16,AATGCACG,0.0682
17,AGTGCAGC,-0.108
18,ATTACGAG,0.235
19,CCTCGTCA,0.308
20,ATTATGCG,0.217
21,ATCATACG,0.308
22,ATGCCGTC,0.323
23,ATTGATTC,0.178
24,CGCATCCC,-0.216
25,CTAGTGAC,0.234

row,Sequence,PBM E-score
1,CAGTTTTA,0.00126
2,ATGAGGTA,0.312
3,AGGATGTG,-0.232
4,GTTGGACA,-0.0168
5,AGTGGGTG,0.0423
6,CTACGTGA,0.0384
7,ACGGTGAT,0.121
8,AGTATATC,0.0089
9,AAAATTAT,0.378
10,CCGCGTCC,0.099
11,AGTCTCAA,-0.217
12,ACTACGTG,-0.0819
13,ACGTAACG,0.39
14,ATGCGGCC,0.0608
15,CAGGCCAA,-0.178
16,CACGTATA,0.167
17,CAAAAAAG,0.254
18,CACGTCTG,0.0582
19,AACGGCAT,0.346
20,AAGCTTGA,-0.0535
21,CTTCGATA,0.178
22,CGTGGTGC,-0.177
23,CGGAGAAA,-0.0341
24,AACGTCCA,0.0436
25,AGCTTTTC,-0.00677

row,Sequence,PBM E-score
1,GCAGTTCA,0.0321
2,CTAAAGGC,0.0355
3,CATGACGA,0.438
4,ATCCGCAA,-0.0389
5,CCATAGCG,-0.0739
6,ATCACCGA,0.212
7,GATATTAC,0.352
8,GATGTCAA,0.245
9,ATTACGGC,0.266
10,CTTCCTCC,-0.235
11,AACAGAGG,-0.0721
12,AGGCGCCA,0.0572
13,TGAGATCA,0.344
14,GTGTCATA,0.249
15,AAACCCGT,0.0445
16,GACGTCAC,0.495
17,TAGGCTGA,-0.0803
18,ATCTTCTC,-0.0503
19,GGGTCGCA,-0.144
20,ACGTACGT,0.311
21,ATAAGAAT,0.253
